Assay results taken from PubChem BioAssay AID1159580 (chemical genetic matrix, 2015).
Out of some 5,500 compounds screened, about 2,000 (36%) were called active. Roughly 18% stayed inconclusive and do not appear here. Cut-off read from the data, not from the text of the source: active = normalized growth mostly below about 0.91 (no sharp cut-off); inconclusive = no clear call, values can overlap the other calls; inactive = mostly above about 0.92. Some of the results follow.

Test: chemical genetic growth profiling, strain panel (AID 1159580);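 note: tested at 20 µM; growth read once vehicle control cultures reached saturation at 30 °C; 1 = growth at the plate median or of vehicle wells; lower values mean less growth of the strain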
Conditions: growth OD

Measured: normalized growth

COc1ccc2cc1Oc1ccc(cc1)C[C@H]1c3cc(c(OC)cc3CCN1C)Oc1c(OC)c(OC)cc3c1[C@H](C2)N(C)CC3
inactive: S. cerevisiae deletion strains, locus YKL009W, strain mrt4, hits give low values 1.02 | S. cerevisiae deletion strains, locus YKL068W, hits give low values 1.01 | S. cerevisiae deletion strains, locus YKL085W, strain MDH1 (second series), hits give low values 1.01 | S. cerevisiae deletion strains, locus YKL085W, strain MDH1, hits give low values 1.01 | S. cerevisiae deletion strains, locus YKL160W, strain elf1, hits give low values 0.99 | S. cerevisiae deletion strains, locus YKL190W, strain CNB1, hits give low values 1.01 | S. cerevisiae deletion strains, locus YKR001C, strain vps1, hits give low values 0.973 | S. cerevisiae deletion strains, locus YKR026C, strain gcn3, hits give low values 1 | S. cerevisiae deletion strains, locus YKR091W, strain srl3, hits give low values 1 | S. cerevisiae deletion strains, locus YLL001W, strain dnm1, hits give low values 0.986 | S. cerevisiae deletion strains, locus YLL026W, hits give low values 1 | S. cerevisiae deletion strains, locus YLL041C, strain sdh2, hits give low values 1 | S. cerevisiae deletion strains, locus YLR027C, strain aat2, hits give low values 1.01 | S. cerevisiae deletion strains, locus YLR039C, strain RIC1, hits give low values 0.94 | S. cerevisiae deletion strains, locus YLR058C, strain SHM2, hits give low values 1.01 | S. cerevisiae deletion strains, locus YLR102C, strain apc9, hits give low values 1.01 | S. cerevisiae deletion strains, locus YLR113W, strain HOG1, hits give low values 1.07 | S. cerevisiae deletion strains, locus YLR221C, strain rsa3, hits give low values 1.01 | S. cerevisiae deletion strains, locus YLR258W, strain gsy2, hits give low values 1.01 | S. cerevisiae deletion strains, locus YLR262C, strain YPT6 (second series), hits give low values 0.975 | S. cerevisiae deletion strains, locus YLR262C, strain YPT6, hits give low values 0.993 | S. cerevisiae deletion strains, locus YLR268W, strain sec22, hits give low values 1.01 | S. cerevisiae deletion strains, locus YLR320W, strain mms22, hits give low values 0.987 | S. cerevisiae deletion strains, locus YLR330W, strain CHS5, hits give low values 1.02 | S. cerevisiae deletion strains, locus YLR342W, strain FKS1 (second series), hits give low values 0.885 | S. cerevisiae deletion strains, locus YLR342W, strain FKS1, hits give low values 1.01 | S. cerevisiae deletion strains, locus YLR357W, strain rsc2, hits give low values 0.977 | S. cerevisiae deletion strains, locus YLR370C, strain arc18, hits give low values 0.914 | S. cerevisiae deletion strains, locus YLR371W, strain rom2, hits give low values 1.01 | S. cerevisiae deletion strains, locus YLR384C, strain iki3, hits give low values 1.01 | S. cerevisiae deletion strains, locus YLR418C, strain cdc73, hits give low values 0.96 | S. cerevisiae deletion strains, locus YML016C, strain PPZ1, hits give low values 1 | S. cerevisiae deletion strains, locus YML032C, strain rad52, hits give low values 1.01 | S. cerevisiae deletion strains, locus YML120C, strain ndi1, hits give low values 1.02 | S. cerevisiae deletion strains, locus YML124C, strain tub3, hits give low values 1.02 | S. cerevisiae deletion strains, locus YMR058W, strain fet3, hits give low values 1 | S. cerevisiae deletion strains, locus YMR078C, strain ctf18, hits give low values 1.02 | S. cerevisiae deletion strains, locus YMR125W, strain sto1, hits give low values 0.992 | S. cerevisiae deletion strains, locus YMR129W, hits give low values 1.02 | S. cerevisiae deletion strains, locus YMR205C, strain PFK2, hits give low values 0.963 | S. cerevisiae deletion strains, locus YMR223W, strain ubp8, hits give low values 0.986 | S. cerevisiae deletion strains, locus YMR231W, strain pep5, hits give low values 1.01 | S. cerevisiae deletion strains, locus YMR263W, strain SAP30, hits give low values 1 | S. cerevisiae deletion strains, locus YMR307W, strain GAS1, hits give low values 0.966 | S. cerevisiae deletion strains, locus YNL067W, strain RPL9B, hits give low values 1.01 | S. cerevisiae deletion strains, locus YNL071W, strain lat1, hits give low values 0.998 | S. cerevisiae deletion strains, locus YNL128W, strain TEP1, hits give low values 1.01 | S. cerevisiae deletion strains, locus YNL153C, strain GIM3, hits give low values 0.995 | S. cerevisiae deletion strains, locus YNL183C, strain NPR1, hits give low values 0.999 | S. cerevisiae deletion strains, locus YNL209W, strain ssb2, hits give low values 0.995 | S. cerevisiae deletion strains, locus YNL233W, strain BNI4, hits give low values 0.995 | S. cerevisiae deletion strains, locus YNL248C, strain rpa49, hits give low values 1.01 | S. cerevisiae deletion strains, locus YNL250W, strain rad50, hits give low values 1.02 | S. cerevisiae deletion strains, locus YNL271C, strain bni1, hits give low values 1.01 | S. cerevisiae deletion strains, locus YNL298W, strain CLA4, hits give low values 1.01 | S. cerevisiae deletion strains, locus YNL322C, strain KRE1 (second series), hits give low values 1.01 | S. cerevisiae deletion strains, locus YNL322C, strain KRE1, hits give low values 1.02 | S. cerevisiae deletion strains, locus YNR049C, strain mso1, hits give low values 0.991 | S. cerevisiae deletion strains, locus YNR052C, strain pop2, hits give low values 0.968 | S. cerevisiae deletion strains, locus YOL006C, strain TOP1, hits give low values 0.632 | S. cerevisiae deletion strains, locus YOL012C, strain htz1 0.904 | S. cerevisiae deletion strains, locus YOL147C, strain pex11, hits give low values 1.01 | S. cerevisiae deletion strains, locus YOR001W, strain rrp6, hits give low values 1 | S. cerevisiae deletion strains, locus YOR061W, strain CKA2, hits give low values 0.993 | S. cerevisiae deletion strains, locus YOR069W, strain VPS5, hits give low values 1.01 | S. cerevisiae deletion strains, locus YOR070C, strain gyp1, hits give low values 1 | S. cerevisiae deletion strains, locus YOR080W, strain dia2, hits give low values 0.995 | S. cerevisiae deletion strains, locus YOR083W, strain WHI5, hits give low values 0.968 | S. cerevisiae deletion strains, locus YOR106W, strain vam3, hits give low values 0.961 | S. cerevisiae deletion strains, locus YOR136W, strain idh2, hits give low values 0.999 | S. cerevisiae deletion strains, locus YOR144C, strain elg1, hits give low values 1.01 | S. cerevisiae deletion strains, locus YOR184W, strain ser1, hits give low values 1.02 | S. cerevisiae deletion strains, locus YOR231W, strain MKK1, hits give low values 0.974 | S. cerevisiae deletion strains, locus YOR265W, strain rbl2, hits give low values 0.984 | S. cerevisiae deletion strains, locus YOR290C, strain snf2, hits give low values 0.937 | S. cerevisiae deletion strains, locus YOR316C, strain cot1, hits give low values 1.01 | S. cerevisiae deletion strains, locus YPL051W, strain arl3, hits give low values 0.982 | S. cerevisiae deletion strains, locus YPL055C, strain LGE1, hits give low values 0.975 | S. cerevisiae deletion strains, locus YPL078C, strain atp4, hits give low values 0.974 | S. cerevisiae deletion strains, locus YPL106C, strain sse1, hits give low values 0.984 | S. cerevisiae deletion strains, locus YPL240C, strain hsp82, hits give low values 1.01 | S. cerevisiae deletion strains, locus YPL241C, strain CIN2, hits give low values 1 | S. cerevisiae deletion strains, locus YPL256C, strain CLN2, hits give low values 1.02 | S. cerevisiae deletion strains, locus YPR119W, strain clb2, hits give low values 1.01 | S. cerevisiae deletion strains, locus YPR141C, strain kar3, hits give low values 1.02 | S. cerevisiae deletion strains, locus YPR163C, strain tif3, hits give low values 0.987 | S. cerevisiae deletion strains, locus YPR167C, strain met16, hits give low values 1.01 | S. cerevisiae deletion strains, strain wtn01, hits give low values 1 | S. cerevisiae strains, strain wild type, hits give low values 0.981
active: S. cerevisiae deletion strains, locus YNL307C, strain MCK1, hits give low values 0.902 | S. cerevisiae deletion strains, locus YOR270C, strain vph1, hits give low values 0.723
